Data as given in PubChem BioAssay (EPA / NIEHS).
Where “and” joins values, the source holds several entries; their conditions need not be identical. Equal entries are not always repeated. Some structures have more than one record in an assay (separate samples or runs), and their calls can disagree. Calls of active or inactive are those of the source. How the source made its calls: active means hit-call score of the fitted dose curve at least 0.9, where 1 is the maximum; inactive means score below 0.9.

These compounds were tested against Hepatocyte nuclear factor 3-beta (Homo sapiens) (UniProt Q9Y261) (assay: ATG_FoxA2_CIS: Attagene CIS-FACTORIAL HepG2 Assay for human Forkhead box A2 (FOXA2) (AID 2282942)). Conditions: HepG2 cis-reporter transcription factor activity, 24 h; actives raise or lower the signal.
Description: ATG_CIS is a cell-based, multiplexed-readout assay that uses HepG2, a human liver cell line, with measurements taken at 24 hours after chemical dosing in a 24-well plate.ATG_FoxA2_CIS is one of 52 assay component(s) measured or calculated from the ATG_CIS assay. It is designed to make measurements of mRNA induction, a form of inducible reporter, as detected with fluorescence intensity signals by Reverse transcription polymerase chain reaction (RT-PCR) and Capillary electrophoresis technology.Data from the assay component ATG_FoxA2_CIS was analyzed into 1 assay endpoint. This assay endpoint, ATG_FoxA2_CIS, was analyzed with bidirectional fitting relative to DMSO as the negative control and baseline of activity. Using a type of inducible reporter, measures of mRNA for gain or loss-of-signal activity can be used to understand the reporter gene at the transcription factor-level as they relate to the gene FOXA2. Furthermore, this assay endpoint can be referred to as a primary readout, because this assay has produced multiple assay endpoints where this one serves a reporter gene function. To generalize the intended target to other relatable targets, this assay endpoint is annotated to the dna binding intended target family, where the subfamily is forkhead box protein.
Human liver HepG2 cells are transiently transfected with multiple reporter transcription units (MRTUs) in 6-well plates using FuGene 6 reagent (Roche; 3 ml FuGene/1 mg DNA). The MRTU constructs are regulated by a cis-regulating element (promoter). […] A major difference between the CIS and TRANS system is that in CIS activities of endogenous TFs are measured, whereas the TRANS assay evaluates changes in activities of exogenous, chimeric NR-Gal4 proteins. […] At the end of 24 hour incubation, total RNA was isolated using TriZol reagent (Invitrogen). The isolated RNA is then reverse-transcribed using oligo(dT) primer and Mo-MLV reverse transcriptase (Invitrogen) with DNAse I (Ambion) treatment for 30 min. The one-tenth of the produced cDNA was amplified by PCR using Taq DNA polymerase (Invitrogen) and two reporter sequence-specific primers. The PCR products were fluorescently labeled by primer extension with 6-arboxyfluorescein (6-FAM) 5'-labeled reporter sequence-specific primer (2 min at 95 C, 20 s at 68 C and 10 min at 72 C) and these products were digested with 5U of HpaI (New England Biolabs) for 2h at 37 C. The fragments were purified using Qiaquick PCR columns (Qiagen), analyzed on an ABI 3130xL genetic analyzer (Applied Biosystems) with peak positions identified by using a set of X-rhodamine (ROX)-labeled MapMarker1000 molecular weight standards (BioVentures). The raw capillary electrophoresis data was processed using Attagraph software (Attagene).

Sequence of Hepatocyte nuclear factor 3-beta (Homo sapiens) (Q9Y261 whole entry, looked up): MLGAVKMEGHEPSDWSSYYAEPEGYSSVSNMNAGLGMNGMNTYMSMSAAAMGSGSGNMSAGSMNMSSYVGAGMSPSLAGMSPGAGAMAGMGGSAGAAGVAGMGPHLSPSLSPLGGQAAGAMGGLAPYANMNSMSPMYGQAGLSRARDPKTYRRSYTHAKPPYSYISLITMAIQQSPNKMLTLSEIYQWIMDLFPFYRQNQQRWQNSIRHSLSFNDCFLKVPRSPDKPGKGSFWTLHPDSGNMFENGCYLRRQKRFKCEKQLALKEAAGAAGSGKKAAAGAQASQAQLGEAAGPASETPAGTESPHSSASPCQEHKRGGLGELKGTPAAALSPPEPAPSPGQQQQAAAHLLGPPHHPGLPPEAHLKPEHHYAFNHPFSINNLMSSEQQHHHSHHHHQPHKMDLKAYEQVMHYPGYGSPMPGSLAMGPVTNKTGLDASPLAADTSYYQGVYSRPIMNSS

| Structure (SMILES) | outcome | AC50 |
| --- | --- | --- |
| NC(=O)N(O)[C@@H]1C=C[C@H](Oc2cccc(Oc3ccc(F)cc3)c2)C1 | inactive |  |
| NC(=O)N1C(=O)C(C(=O)c2cc(Cl)cs2)c2cc(F)c(Cl)cc21 (stereo not given) | inactive |  |
| CCCCCCCCCCCCCCCS(=O)(=O)Oc1ccccc1 | inactive |  |
| CCc1ccc(CCOc2ccc(CC3SC(=O)NC3=O)cc2)nc1 (stereo not given) | inactive |  |
| C[C@@H]1C[C@H]2[C@@H]3CCC4=CC(=O)C=C[C@]4(C)[C@@]3(F)[C@@H](O)C[C@]2(C)[C@@]1(O)C(=O)COP(=O)(O)O | inactive |  |
| N#C[C@@H]1CC(F)(F)CN1C(=O)CNC1CC2CCC(C1)N2c1ncccn1 (stereo not given in full) | inactive |  |
| CN1CCN(c2ccccc2/C=C2\SCCN(c3ccc(Cl)c(Cl)c3)C2=O)CC1 | inactive |  |
| Cc1ccc(S(=O)(=O)O)c(C)c1 | inactive |  |
| O=[N+]([O-])c1ccc(O)cc1 | inactive |  |
| O=C(O)Cc1cc(I)c(Oc2cc(I)c(O)c(I)c2)c(I)c1 | inactive | 83.7 µM (active) |
| COCC(C)O (stereo not given) | inactive |  |
| CC(C)(C)c1cc(C(C)(C)C)c(O)c(C(C)(C)C)c1 | inactive |  |
| c1ccc2c(c1)ccc1ccccc12 | inactive |  |
| FC(F)(I)C(F)(F)C(F)(F)C(F)(F)C(F)(F)C(F)(F)I | inactive |  |
| c1ccc2cc3c(ccc4ccccc43)cc2c1 | inactive |  |
| CCCCC(CC)COC(=O)CCCCC(=O)OCc1ccccc1 (stereo not given) | inactive |  |
| CCCCCCCC(=O)O | inactive |  |
| CCOC(=O)CC(O)(CC(=O)OCC)C(=O)OCC | inactive |  |
| OCCC(F)(F)C(F)(F)C(F)(F)C(F)(F)C(F)(F)C(F)(F)F | inactive |  |

| Structure (SMILES) | outcome | AC50 |
| --- | --- | --- |
| O=C1OC2(c3ccccc31)c1cc(Br)c(O)c(Br)c1Oc1c2cc(Br)c(O)c1Br | inactive |  |
| CCc1nn(C2CCCCC2)c2cc(C3(C#N)CCC(C(=O)O)CC3)ccc12 (stereo not given) | inactive |  |
| CCCCC[C@H](O)CC(=O)CCc1ccc(O)c(OC)c1 | inactive |  |
| Oc1cc2ccccc2c2ccccc12 | inactive |  |
| CCCCCCCCOC(=O)CCCCCCCCC(=O)OCCCCCCCC | inactive |  |
| OCCC(F)(F)C(F)(F)C(F)(F)C(F)(F)C(F)(F)C(F)(F)C(F)(F)C(F)(F)F |  | 51.9 µM (active) and 235 µM (active) |
| CCCCOCCO | inactive |  |
| Oc1cccc(O)c1 | inactive |  |
| CC(C)CCCCCCOC(=O)CCCCC(=O)OCCCCCCC(C)C | inactive |  |
| COc1cc(CCC(=O)CC(=O)CCc2ccc(O)c(OC)c2)ccc1O | inactive |  |
| CC#C[C@]1(O)CC[C@H]2[C@@H]3CCC4=CC(=O)CCC4=C3[C@@H](c3ccc(N(C)C)cc3)C[C@@]21C | inactive | 58.4 µM (active) |
| CC1=C(/C=C/C(C)=C/C=C/C(C)=C/C(=O)O)C(C)(C)CCC1 | inactive |  |
| COc1ccc([N+](=O)[O-])cc1N | inactive |  |
| CC(C)(C)c1ccc(O)c(C(C)(C)C)c1 | inactive |  |
| O=C(/C=C/c1ccc(O)cc1)CC(=O)/C=C/c1ccc(O)cc1 | inactive |  |
| CCC(C)(C)C1CCC(O)CC1 (stereo not given) | inactive |  |
| CC(O)C(=O)O (stereo not given) | inactive |  |
| Nc1cccc2c(N)cccc12 | inactive |  |
| ClC1=C(Cl)C(Cl)(Cl)C(Cl)=C1Cl | inactive |  |
